# Assay outcomes as filed in PubChem.
# SUMO Mot1 rescue: inhibitors of SUMOylation pathway: yeast Mot1-301 growth rescue; 320,000 tested, 1% active; S. cerevisiae Mot1-301 growth rescue, ATP luminescence, 38.5C; percent above DMSO median, 100 means doubled; growth rescue, % at 18.8 µM;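 active means every valid replicate shows activation above 250% relative to neutral control wells; inactive means the rest, any valid replicate at or below 250%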;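 further: OY570 slx delta 5 strain wells were the positive control but not used for scaling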
# IDE cell inh: cellular human IDE inhibition | HEK cells, FAbetaB cleavage, fluorescence polarization | 320,000 tested, 0.41% active | inhibition, % at 5.59 µM | P14735 | AID 434962;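 active means percent inhibition above the average of all tested compounds plus 3 SD, set per screening campaign, cut at about 16% in these data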;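 further: IDE supplied by intact live HEK cells; FP after avidin binding of uncleaved biotin substrate so inhibition keeps polarization high; 0% = DMSO wells and 100% = 60 µM reference IDE inhibitor Ii1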
# IDE act: IDE (human) activation, cell-based; HEK cells, FAbeta-B cleavage, fluorescence polarization; 0% vehicle, 100% cell-free pure enzyme wells; P14735; 340,000 tested, 0.073% active; activation, % at 5.96 µM;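 active means activation above the mean of all tested compounds plus 3 SD, set per screening campaign, cut at about 17% in these data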
# HDAC3 inhib: human HDAC3 inhibition; O15379; recombinant HDAC3, fluorogenic peptide/trypsin coupled, fluorescence; inhibition, % at 8.3 µM; 320,000 tested, 0.15% active; in the data active means inhibition above about 26%, passing the limit was not always enough
# LANA-H2B inh: blocks KSHV LANA binding to histone H2A/H2B. Q9QR71. cell-free LANA-H2A/H2B peptide, fluorescence polarization. inhibition, % (concentration not given with the values). 320,000 tested, 0.6% active; in the data active means inhibition mostly above about 10%, no sharp cut-off; inactive means mostly below about 6.7%
# IDE cell inh cf: cellular human IDE inhibition, confirmation; 1,200 tested, 51% active; HEK cells, FAbetaB cleavage, fluorescence polarization; inhibition, % at 5.59 µM; shares compounds with IDE cell inh;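 active means mean inhibition across triplicate wells above the cutoff set by the earlier primary insulin-degrading enzyme screen, cut at about 16% in these data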;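 further: 0% = DMSO wells and 100% = 60 µM reference IDE inhibitor Ii1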
# HEK293 tox: counter-screen for IDE inhibitors: cytotoxicity in HEK cells | shares compounds with IDE cell inh | HEK293 cytotoxicity, ATP luminescence | inhibition, % at 5.59 µM | 1,200 tested, 28% active; in the data active means inhibition above about 22%;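 further: 0% = vehicle wells and 100% = reference cytotoxic drug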
# FP fluor counter: fluorescent artifact in IDE inhibitor FP assay | shares compounds with IDE cell inh | FP counterscreen for fluorescent artifacts, IDE probe project | IC50, µM | 30 tested, under 10 active | AID 588718; call rule not given here
# * hit, by the source's call; i = inactive; ? = inconclusive; nt = no result given. Most compounds without a hit are left out; they make up all but 2.1% or so of the library.
SMILES,SUMO Mot1 rescue,IDE cell inh,IDE act,HDAC3 inhib,LANA-H2B inh,IDE cell inh cf,HEK293 tox,others
COc1cc(/C=C/C(=O)CC(=O)/C=C/c2ccc(O)c(OC)c2)ccc1O,210,31*,-63,19,-11,81*,9,
Cc1cc(/C=C2/C(=O)N(C)C(=S)N2C)ccc1N1CCCC1,1,26*,-45,-3,-3,51*,20,
COc1cc(/C=C2\SC(=S)N(NC(C)=O)C2=O)ccc1OC(=O)c1ccco1,-6,22*,-17,27*,1,66*,11,FP fluor counter=>55
O=C(c1cccn2c(=O)c3cc(Cl)ccc3nc12)N1CCN(Cc2ccc3c(c2)OCO3)CC1,15,31*,-39,-6,4,16,14,
COc1cc(/C=C(\C#N)c2nc3ccccc3[nH]2)cc(OC)c1O,23,92*,-94,5,-15,26*,8,
COc1ccc(OC)c(/C=C2\NC(=O)NC2=O)c1,0,6,2,5,-1,nt,nt,
Cc1ccnc(NC(=O)c2cnc(Cl)c(Cl)c2)c1,6,0,-2,4,-4,nt,nt,
COc1ccc(NC(=O)/C(C#N)=C\c2ccc(N3CCOCC3)o2)cc1,-8,126*,-173,14,-47,145*,18,
O=C(CSC1=NCCS1)NC(c1ccccc1)c1ccccc1,-9,6,-1,?,4,nt,nt,
CC1(NC(=O)c2cc(Cl)nc3ccccc23)CCS(=O)(=O)C1 (stereo not given),10,-2,2,-6,-14,nt,nt,
CC1(CO)COC2(OC1)C(=O)Nc1ccccc12 (stereo not given),nt,nt,0,nt,nt,nt,nt,
O=C(NCc1ccccn1)c1cc(-c2ccc(Cl)cc2)oc1C(F)(F)F,6,16*,nt,8,16,0,9,
COc1cc(/C=C/C(=O)OCC(=O)NC(=O)C2COc3ccccc3O2)ccc1OC(F)F (stereo not given),-3,1,0,-6,-1,nt,nt,
Nc1c(C(=O)Nc2nccs2)sc2nc(-c3cccs3)cc(C(F)(F)F)c12,22,20*,-12,-7,0,16*,11,FP fluor counter=i
COc1ccc(N=C2SC(C(N)=O)CC(=O)N2Cc2ccc3c(c2)OCO3)cc1 (stereo not given),-8,-4,-1,-4,-2,nt,nt,
Cc1cc(C)c2nc(/N=C(\N)NC(=O)c3ccccc3)nc(C)c2c1,-2,17*,5,6,-10,4,10,
COCCCn1c(=NC(=O)c2ccncc2)c(C#N)cc2c(=O)n3cccc(C)c3nc21,14,2,1,-84,5,nt,nt,
CCN1CCc2c(sc(NC(=O)Cc3ccccc3)c2C(N)=O)C1,19,0,4,-1,-8,nt,nt,
N#C/C(=C\c1ccc(N2CCOCC2)o1)C(=O)Nc1ccc(O)cc1,166,59*,nt,21,-50,66*,14,
Cc1csc(=O)n1CCC(=O)OCC(=O)Nc1ccc(S(N)(=O)=O)cc1,5,7,-5,-5,nt,nt,nt,
C/C(=N\Nc1ccc([N+](=O)[O-])cc1)c1cc2ccccc2o1,80,18*,-20,-7,-2,8,10,
CS(=O)(=O)N1CCN(C(=O)c2cc(-c3cccs3)nc3ccccc23)CC1,-9,2,3,-51,0,nt,nt,
COc1cccc2cc(C(=O)NCc3ccco3)c(=O)oc12,-7,-4,8,2,0,nt,nt,
Cc1ccc(C(=O)CC(C(=O)O)P(=O)(c2ccccc2)c2ccccc2)cc1 (stereo not given),0,1,4,-1,2,nt,nt,
CCOc1ccc(/C=C2/SC(=O)NC2=S)cc1,12,33*,-3,0,7,2,14,
SMILES,SUMO Mot1 rescue,IDE cell inh,IDE act,HDAC3 inhib,LANA-H2B inh,IDE cell inh cf,HEK293 tox,others
CN(C)CCCNc1oc(-c2ccccc2Cl)nc1S(=O)(=O)c1ccccc1,-9,4,-2,10,0,nt,nt,
O=C(N/N=C/c1cccnc1)c1cccc(NC(=O)c2cccc(Br)c2)c1,-17,25*,-14,2,-4,17*,8,
O=C(NN1C(=O)/C(=C/c2ccc(O)cc2)SC1=S)c1ccccc1O,7,103*,-84,11,-23,120*,19,
Cc1ccc(NC(=O)c2sc3nc(C)cc(C)c3c2N)cc1,18,21*,-13,-3,-3,8,13,
COc1cccc(C2=NOC(C(=O)N3CCN(Cc4ccccc4)CC3)C2)c1OC (stereo not given),-4,2,2,-1,1,nt,nt,
C[C@@H]1C=C(C(=O)NCc2nc3ccccc3[nH]2)O[C@H](OCCCCO)C1,32,17*,-4,-3,3,3,13,
CC(C)Cn1c(N)c(C(=O)COC(=O)C2Cc3ccccc3CN2S(C)(=O)=O)c(=O)n(C)c1=O (stereo not given),1,-5,1,15,3,nt,nt,
N#C/C(=C\c1ccccn1)c1nc2ccccc2s1,0,28*,-60,-6,2,46*,17,
O=C(NC(=S)Nc1ccc(Br)cc1)C1CCC1,67,-3,2,0,-1,nt,nt,
O=C1N/C(=N\S(=O)(=O)c2ccccc2)S/C1=C\c1cc([N+](=O)[O-])ccc1O,-3,50*,-41,8,2,70*,13,
CCNC(=O)CSc1nc(-c2ccc(F)cc2)cs1,-2,4,-2,-6,-4,nt,nt,
O=S(=O)(c1cccc2nsnc12)N1CCN(Cc2ccccc2)CC1,43,2,3,-8,4,nt,nt,
O=C(Nc1cccc(-n2cnnn2)c1)c1cccc(Cl)c1,-2,18*,-11,3,-1,12,13,
CCCCN(C)CC(O)Cn1cc(/C=C/C(=O)c2ccc(OCC)cc2)c2ccccc21 (stereo not given),-10,6,nt,2,-6,nt,nt,
CSCC[C@H](NC(=O)c1cccnc1)c1nnc2ccccn12,6,0,3,5,-7,nt,nt,
CN1C(=O)N(CC(=O)N2CCN(S(=O)(=O)Cc3ccccc3)CC2)C(=O)C12CCCCC2,nt,nt,0,nt,nt,nt,nt,
O=C(O)CC12CC3CC(C1)CC(n1ncc(NCc4ccccc4Cl)c(Cl)c1=O)(C3)C2,15,39*,-36,2,1,20*,9,
Cc1cc(C)cc(C(=O)Nc2ccc(NC(=O)c3cccs3)cc2)c1,30,19*,-25,2,3,11,15,
CCNc1c2c3c(cccc3n(C)c1=O)C(=O)c1ccccc1-2,-11,62*,nt,-12,44*,26*,17,
